The test system of assay [1] is Plasmodium falciparum Sir2 (PF13_0152, Sir2A). The experiment in a line: Plasmodium falciparum Sir2A binding compounds – biochemical, small-molecule microarray, 635 nm fluorescence, primary screen (AID 1098).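 Note: score merges spot fluorescence intensity with its signal-to-noise ratio.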 The following applies: fluorescence 635 nm, higher = more signal.
Assay [2] can be described thus: probe aDKK1 binding to arrayed compounds – biochemical, biotinylated probe, 635/667 nm fluorescence, primary screen (AID 1099).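 Note: score merges 667nm spot fluorescence with signal to noise across triplicate slides.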 The following applies: small-molecule microarray, higher = more signal.
A short description of assay [3]: probe aCHRDL2 binding to arrayed compounds – biochemical, biotinylated probe, 635/667 nm fluorescence, primary screen (AID 1100). As to conditions: small-molecule microarray, higher = more signal.
The nature of assay [4]: change in splice reporter luminescence, either direction, cell-based, HEK293, spliceosome inhibition project, primary screen (AID 1101).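 Note: HEK293 cells carrying a splicing-competent luciferase reporter gene; test concentration not given here.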 As to conditions: HEK293 splicing luciferase reporter, 24 h, higher = more signal, called active from +8 up or from −8 down. (In a reporter assay the amount or activity of a reporter protein is the signal.)
The target of assay [5] is Fibroblast growth factor 10 (Homo sapiens) (UniProt O15520). In words: compounds binding fibroblast growth factor 10 – biochemical, small-molecule microarray, 635 nm fluorescence, primary screen (AID 1102). As to conditions: FGF10 binding, fluorescence 635 nm, higher = more signal.
The test system of assay [6] is glycogen synthase kinase-3 (GSK3A per assay name; protocol says GSK3B). In words: compounds binding glycogen synthase kinase-3 – biochemical, small-molecule microarray, 635 nm fluorescence, GSK3A, primary screen (AID 1103). Note: the record names both GSK3A and GSK3B. As to conditions: fluorescence 635 nm, higher = more signal.
Assay [7] deals with Epidermal growth factor receptor (Homo sapiens) (UniProt P00533). In words: compounds binding epidermal growth factor receptor – biochemical, small-molecule microarray, 635 nm fluorescence, primary screen (AID 1104).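 Note: score merges 667 nm emission intensity with spot signal to noise over triplicate slides.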 The following applies: EGFR binding, higher = more signal.
In assay [8] the target is Follistatin-related protein 3 (Homo sapiens) (UniProt O95633). The experiment in a line: compounds binding follistatin-related protein 3 – biochemical, small-molecule microarray, 635 nm fluorescence, primary screen (AID 1105).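 Note: score merges emission near 667 nm and signal to noise per printed spot across three slides.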 As to conditions: FSTL3 binding, higher = more signal.
Assay [9] concerns the target Dickkopf-related protein 1 (Homo sapiens) (UniProt O94907). The experiment in a line: small molecules binding DKK1 protein – biochemical, small-molecule microarray, 635 nm fluorescence scan, primary screen (AID 1106).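 Note: score merges emission near 667 nm with signal to noise over three replicate slides.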 As to conditions: higher = more signal.
Assay [10] concerns Inhibin beta A chain (activin A). In words: small molecules binding activin A – biochemical, small-molecule microarray, 635 nm fluorescence scan, primary screen (AID 1107).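 Note: mouse activin A protein probed at 4.33 µg/mL on printed slides; score merges bound-protein fluorescence near 667 nm with spot signal-to-noise.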 The following applies: INHBA, higher = more signal.
Assay [11] has as its system Human papillomavirus type 1a protein E7 (residues 44-93). The experiment in a line: small molecules binding HPV E7 44-93 – biochemical, small-molecule microarray, residues 44-93, 635 nm fluorescence, primary screen (AID 1108).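 Note: E7 fragment applied at 1 µg/mL in TBST for 1 h at 4 C; score combines spot fluorescence with its signal to noise ratio.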 The following applies: fluorescence 635 nm, higher = more signal.
The nature of assay [12]: hepatitis C replication reporter changes, two-sided – Huh7 cells, luciferase reporter, HCV replication inhibitor project, primary screen (AID 1109).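 Note: huh7 hepatoma cells harbouring a luciferase neomycin HCV replicon reporter; luciferase luminescence as measure of HCV replicon replication; test concentration not given here.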 The following applies: Huh7 HCV replicon luciferase reporter, 48 h; higher = more signal.
The target of assay [13] is Left-right determination factor 2 (Homo sapiens) (UniProt O00292). The experiment in a line: small molecules binding LEFTY2 protein – biochemical, small-molecule microarray, 635 nm fluorescence scan, primary screen (AID 1110). The following applies: higher = more signal.
Assay [14] addresses Calmodulin-1 (Homo sapiens) (UniProt P0DP23). In words: small molecules binding calmodulin-1 with EGTA – biochemical, small-molecule microarray, Cy5-labelled CALM1, profiling panel (AID 1111).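 Note: labelled calmodulin applied in Tris saline Tween buffer holding calcium plus EGTA and DTT.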 As to conditions: Cy5-CALM1 binding fluorescence, higher = more signal.
The target is the same in assay [15]. The experiment in a line: small molecules binding Ca-loaded calmodulin-1 – biochemical, small-molecule microarray, Cy5-labelled CALM1, plus calcium, artefact control for SMM control-protein annotation, profiling panel (AID 1112).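 Note: score merges spot fluorescence with signal to noise from triplicate slides.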 As to conditions: Cy5-CALM1 binding fluorescence, higher = more signal.
Assay [16] is described as follows: probe aWnt5a binding to arrayed compounds – biochemical, biotinylated probe, 635/667 nm fluorescence, primary screen (AID 1113).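 Note: score merges 667 nm fluorescence intensity with signal-to-noise per printed feature.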 As to conditions: small-molecule microarray, higher = more signal.
Assay [17] in a line: probe aShh binding to arrayed compounds – biochemical, biotinylated probe, 635/667 nm fluorescence, primary screen (AID 1114).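 Note: probe is biotin-labelled aShh protein from a stem cell growth factor screen; measures binding of labelled protein to compounds printed on the slide; score merges feature fluorescence at 667 nm with signal-to-noise.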 The following applies: small-molecule microarray, higher = more signal.
The nature of assay [18]: probe aNog binding to arrayed compounds – biochemical, biotinylated probe, 635/667 nm fluorescence, primary screen (AID 1115).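 Note: probe is biotinylated aNog protein used at 0.15 µg/mL for 1 h at 4 C; z-score combines 667 nm fluorescence of each spot with its signal to noise.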 As to conditions: small-molecule microarray, higher = more signal.
The target of assay [19] is Torsin-1A-interacting protein 1 (Homo sapiens) (UniProt Q5JTV8). In words: compound microarray binding of lysate hLAP1 – cell lysate, small-molecule microarray, COS7 lysate, 635/667 nm fluorescence, primary screen (AID 1116). The following applies: 635 nm fluorescence, higher = more signal.
For assay [20], the target named is Alpha-bungarotoxin (Bungarus multicinctus) (UniProt P60615). In words: compounds binding labelled alpha-BTX control protein – biochemical, small-molecule microarray, Alexa647 label, 635/667 nm fluorescence, artefact control for SMM control protein annotation, profiling panel (AID 1117). As to conditions: alpha-BTX-A647 binding fluorescence, higher = more signal.

Calls of active or inactive are those of the source.

Sequence of Torsin-1A-interacting protein 1 (Homo sapiens) (Q5JTV8 whole entry, looked up): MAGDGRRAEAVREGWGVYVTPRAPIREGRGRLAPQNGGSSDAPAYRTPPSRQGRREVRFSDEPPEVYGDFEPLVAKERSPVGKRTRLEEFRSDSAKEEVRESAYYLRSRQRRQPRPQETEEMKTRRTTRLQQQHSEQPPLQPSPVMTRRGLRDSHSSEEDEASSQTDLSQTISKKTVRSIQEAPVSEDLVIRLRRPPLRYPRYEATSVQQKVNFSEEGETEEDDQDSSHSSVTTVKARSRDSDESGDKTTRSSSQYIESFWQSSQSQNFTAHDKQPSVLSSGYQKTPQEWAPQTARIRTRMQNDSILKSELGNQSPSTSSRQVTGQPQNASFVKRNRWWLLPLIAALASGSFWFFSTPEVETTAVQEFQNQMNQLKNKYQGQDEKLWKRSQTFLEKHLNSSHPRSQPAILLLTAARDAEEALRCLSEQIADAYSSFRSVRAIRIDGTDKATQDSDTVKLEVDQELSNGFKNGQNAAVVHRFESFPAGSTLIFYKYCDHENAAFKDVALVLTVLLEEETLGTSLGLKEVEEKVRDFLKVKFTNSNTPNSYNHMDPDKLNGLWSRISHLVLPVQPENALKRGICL
Sequence of Alpha-bungarotoxin (Bungarus multicinctus) (P60615 whole entry, looked up): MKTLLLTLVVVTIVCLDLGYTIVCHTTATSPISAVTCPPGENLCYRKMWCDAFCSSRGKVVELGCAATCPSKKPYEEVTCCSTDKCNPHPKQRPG
Sequence of Dickkopf-related protein 1 (Homo sapiens) (O94907 whole entry, looked up): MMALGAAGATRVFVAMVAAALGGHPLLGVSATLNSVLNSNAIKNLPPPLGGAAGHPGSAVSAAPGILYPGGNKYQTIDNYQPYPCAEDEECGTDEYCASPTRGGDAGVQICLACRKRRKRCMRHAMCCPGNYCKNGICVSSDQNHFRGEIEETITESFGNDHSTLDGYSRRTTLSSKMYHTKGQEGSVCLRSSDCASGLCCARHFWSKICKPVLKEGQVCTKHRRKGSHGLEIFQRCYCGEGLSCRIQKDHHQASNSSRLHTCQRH
Sequence of Epidermal growth factor receptor (Homo sapiens) (P00533 whole entry, looked up): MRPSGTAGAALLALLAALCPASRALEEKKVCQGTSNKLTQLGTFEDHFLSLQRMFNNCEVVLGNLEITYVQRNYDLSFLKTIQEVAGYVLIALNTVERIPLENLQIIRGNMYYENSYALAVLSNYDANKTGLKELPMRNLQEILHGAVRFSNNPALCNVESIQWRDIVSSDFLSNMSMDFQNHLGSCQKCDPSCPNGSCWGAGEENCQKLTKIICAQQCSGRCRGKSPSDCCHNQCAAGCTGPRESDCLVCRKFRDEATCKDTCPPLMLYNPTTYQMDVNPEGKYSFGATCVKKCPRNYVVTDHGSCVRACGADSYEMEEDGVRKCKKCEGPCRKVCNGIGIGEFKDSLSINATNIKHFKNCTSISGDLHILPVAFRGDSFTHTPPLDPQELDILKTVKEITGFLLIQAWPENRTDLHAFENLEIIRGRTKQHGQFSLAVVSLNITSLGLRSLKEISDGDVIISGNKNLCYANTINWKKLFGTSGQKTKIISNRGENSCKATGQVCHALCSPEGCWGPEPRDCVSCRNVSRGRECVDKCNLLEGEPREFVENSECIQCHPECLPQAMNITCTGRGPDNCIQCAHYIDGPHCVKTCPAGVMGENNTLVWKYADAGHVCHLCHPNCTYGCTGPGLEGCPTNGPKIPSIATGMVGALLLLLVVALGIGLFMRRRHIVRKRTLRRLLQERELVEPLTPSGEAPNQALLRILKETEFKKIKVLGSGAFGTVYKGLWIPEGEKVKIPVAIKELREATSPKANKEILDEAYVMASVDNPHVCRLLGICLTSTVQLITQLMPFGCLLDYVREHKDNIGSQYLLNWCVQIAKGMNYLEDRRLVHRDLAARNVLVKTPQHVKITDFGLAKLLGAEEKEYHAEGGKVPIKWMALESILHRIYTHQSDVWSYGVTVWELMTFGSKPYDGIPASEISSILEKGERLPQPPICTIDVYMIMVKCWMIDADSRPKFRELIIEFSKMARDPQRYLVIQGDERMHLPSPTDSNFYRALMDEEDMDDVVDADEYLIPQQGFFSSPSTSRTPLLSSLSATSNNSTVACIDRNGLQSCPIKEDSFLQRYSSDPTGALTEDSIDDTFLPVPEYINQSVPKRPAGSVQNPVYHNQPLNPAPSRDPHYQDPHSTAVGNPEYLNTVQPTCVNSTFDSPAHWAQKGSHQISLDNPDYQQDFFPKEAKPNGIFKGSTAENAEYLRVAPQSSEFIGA
Sequence of Follistatin-related protein 3 (Homo sapiens) (O95633 whole entry, looked up): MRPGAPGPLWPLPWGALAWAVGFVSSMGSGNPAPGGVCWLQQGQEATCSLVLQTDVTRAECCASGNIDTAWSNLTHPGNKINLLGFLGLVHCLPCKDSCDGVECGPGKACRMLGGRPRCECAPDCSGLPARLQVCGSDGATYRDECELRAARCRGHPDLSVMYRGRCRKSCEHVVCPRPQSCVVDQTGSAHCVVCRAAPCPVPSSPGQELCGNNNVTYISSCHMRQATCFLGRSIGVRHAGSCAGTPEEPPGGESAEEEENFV
Sequence of Fibroblast growth factor 10 (Homo sapiens) (O15520 whole entry, looked up): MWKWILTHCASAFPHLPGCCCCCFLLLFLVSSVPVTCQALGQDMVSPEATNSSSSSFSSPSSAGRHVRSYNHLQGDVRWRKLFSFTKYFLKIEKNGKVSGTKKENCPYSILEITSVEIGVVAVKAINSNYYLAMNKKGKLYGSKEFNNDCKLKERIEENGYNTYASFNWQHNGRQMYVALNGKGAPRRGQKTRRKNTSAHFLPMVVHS
Sequence of Left-right determination factor 2 (Homo sapiens) (O00292 whole entry, looked up): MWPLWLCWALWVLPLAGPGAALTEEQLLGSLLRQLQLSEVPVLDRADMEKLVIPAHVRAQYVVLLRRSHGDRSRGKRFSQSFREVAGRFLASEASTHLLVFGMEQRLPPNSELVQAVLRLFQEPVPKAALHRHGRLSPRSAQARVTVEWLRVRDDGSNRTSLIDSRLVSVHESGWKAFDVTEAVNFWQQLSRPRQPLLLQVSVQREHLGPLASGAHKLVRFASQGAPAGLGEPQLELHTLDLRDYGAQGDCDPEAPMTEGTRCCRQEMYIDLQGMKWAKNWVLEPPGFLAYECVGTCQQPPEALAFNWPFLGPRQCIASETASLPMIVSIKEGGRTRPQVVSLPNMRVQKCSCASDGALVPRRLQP

Regarding `[N-]=[N+]=NCc1ccccc1C[C@]1(C(=O)O)N=C(c2ccc(OCCCO)cc2)O[C@H]1c1ccccc1`, the composite z-score is 1.44 in [1]; 0.181 in assay [2]; 1.06 in assay [3]; -0.2 in [5]; 0.102 in assay [6]; -1 in assay [7]. Further, the composite z-score was -0.627 in assay [8]; -0.94 in [9]; 0.884 in [10]; 0.903 in [11]; -1.18 in [13]; 1.17 in assay [14]. In addition, the composite z-score in assay [15] was 0.671; in assay [16], -0.096; in assay [17], -0.0626; in [18], 1.29; in [19], 3.14; in [20], 0.966. For the same compound, the z-score in [4] is 0.624 (inactive); in assay [12], -0.748.

Regarding `CCCCCCCCCCC(O)C1C=CC2C(=O)N(Cc3ccccc3)C(=O)C2N1n1cnnc1` (stereo not given), the composite z-score in assay [1] is 0.724; in assay [2], 0.897; in assay [3], 0.739; in assay [5], -0.262; in assay [6], 0.08; in [7] it was -0.384. In addition, the composite z-score in assay [8] is -0.351; in assay [9], -0.906; in assay [10], 1.23; in [11], 1.37; in [13] it was -0.62; in [14], 1.55. In addition, the composite z-score turned out to be 0.727 in [15]; 0.147 in [16]; 0.251 in assay [17]; 0.62 in assay [18]; 0.36 in [19]; 1.02 in assay [20]. The z-score was -0.47 (inactive) in [4] and -1.2 in [12].

For the compound `CCOC(=O)C[C@H]1[C@H](OC(=O)c2ccc(-c3ccccc3)cc2)[C@@H](NC(=O)c2ccc3ccccc3c2)c2cc(OCCCO)ccc2N1C(=O)Cc1ccc(OC)cc1`, the composite z-score is -0.517 in assay [1]; -0.0669 in assay [2]; -0.269 in [3]; -0.383 in assay [5]; 0.247 in assay [6]; -0.245 in [7]. The composite z-score in [8] was 0.368; in [9] it was -0.416; in [10], 0.487; in assay [11] it was 0.758; in [13], 0.0216; in [14], 0.868. For the same compound, the composite z-score in assay [15] was 0.171; in assay [16], -0.001; in [17], 0.151; in assay [18] it was -0.0209; in [19] it was 0.15; in [20], 0.0773. The z-score in assay [4] is -0.334 (inactive); in [12] it was -0.983.

Regarding `COc1ccc(CCNC(=O)[C@@]2(c3ccc([N+](=O)[O-])cc3)CC(=O)N(CC34CC5CC(CC(C5)C3)C4)[C@@H]2c2ccc(CO)cc2)cc1`, the composite z-score was 1.06 in assay [1]; 1.38 in [2]; 0.764 in assay [3]; 0.76 in assay [5]; 1.07 in assay [6]; 0.453 in [7]. In addition, the composite z-score in assay [8] amounted to 1.03; in assay [9] it was 0.828; in [10] it was 0.432; in assay [11], 1.42; in assay [13], 0.614; in assay [14], 0.581. The composite z-score was 0.084 in [15]; -0.0202 in [16]; 0.2 in assay [17]; -0.0281 in assay [18]; 0.299 in assay [19]; 0.155 in assay [20]. Further, the figures for the z-score in [4] and in assay [12] were 0.539 (inactive) and -3.38, respectively.

With `O=C1N(CCS(=O)(=O)c2ccccc2)Cc2ccccc2[C@H]2OC(c3ccc(OCCCO)cc3)=N[C@@]12CCS(=O)(=O)c1ccccc1`, the composite z-score in [1] was determined as 1.55; in assay [2], 0.883; in [3], 1.13; in [5] it was 1.03; in [6], 0.916; in assay [7], 0.423. In addition, the composite z-score stood at 0.411 in assay [8]; 0.13 in assay [9]; 1.03 in assay [10]; 0.961 in assay [11]; 0.558 in [13]; 1.25 in [14]. Also, the composite z-score in assay [15] came to 0.38; in assay [16], 0.115; in assay [17], 0.0348; in assay [18], 0.763; in assay [19] it was 1.41; in assay [20], 1.97. Also, the z-score in [4] is -0.872 (inactive); in assay [12] it was -1.55.

For `O=C1O[C@H](c2ccccc2)[C@H](c2ccccc2)N2[C@H]1[C@@H](C(=O)N1CCN(c3ncccn3)CC1)[C@]1(C(=O)Nc3ccccc31)[C@H]2c1ccc(OCCO)cc1`, the composite z-score was 0.348 in [1]; -0.0864 in assay [2]; 0.174 in assay [3]; 1.29 in assay [5]; 1.22 in [6]; 0.665 in assay [7]. In addition, the composite z-score in assay [8] is 1.32; in [9] it was 0.632; in assay [10], 0.395; in assay [11], 1.42; in [13], 0.609; in [14], -0.316. The composite z-score in assay [15] was -0.802; in assay [16] it was -0.0286; in [17], -0.0578; in [18], -0.0464; in assay [19], 0.75; in assay [20], 0.4. Moreover, the z-score in assay [4] is -1.15 (inactive); in [12], -1.67.

(Values after PubChem BioAssay.)
